Compounds with a hit are over-represented: about 3.5% of the library has one in this group of screens.
GPR151 ag = human GPR151 activation. PathHunter beta-arrestin GPR151 cells, luminescence. activation, % at 11.2 µM. 650,000 compounds, 1% hits; in the data active = activation above about 4.9%;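 note: 0% = median of compound wells and 100% = cells with positive control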
FBW7 act = human FBW7 E3 ligase activation, primary screen; Q969H0; AlphaScreen FBW7–phospho-cyclin E peptide binding, activator screen; normalized activity (activation), % at 26.1 µM; 650,000 compounds, 0.13% hits; in the data active = normalized activity above about 1.9%;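 note: purified mutant Fbw7 with reduced substrate affinity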
Target sequence (Q969H0 whole entry, looked up): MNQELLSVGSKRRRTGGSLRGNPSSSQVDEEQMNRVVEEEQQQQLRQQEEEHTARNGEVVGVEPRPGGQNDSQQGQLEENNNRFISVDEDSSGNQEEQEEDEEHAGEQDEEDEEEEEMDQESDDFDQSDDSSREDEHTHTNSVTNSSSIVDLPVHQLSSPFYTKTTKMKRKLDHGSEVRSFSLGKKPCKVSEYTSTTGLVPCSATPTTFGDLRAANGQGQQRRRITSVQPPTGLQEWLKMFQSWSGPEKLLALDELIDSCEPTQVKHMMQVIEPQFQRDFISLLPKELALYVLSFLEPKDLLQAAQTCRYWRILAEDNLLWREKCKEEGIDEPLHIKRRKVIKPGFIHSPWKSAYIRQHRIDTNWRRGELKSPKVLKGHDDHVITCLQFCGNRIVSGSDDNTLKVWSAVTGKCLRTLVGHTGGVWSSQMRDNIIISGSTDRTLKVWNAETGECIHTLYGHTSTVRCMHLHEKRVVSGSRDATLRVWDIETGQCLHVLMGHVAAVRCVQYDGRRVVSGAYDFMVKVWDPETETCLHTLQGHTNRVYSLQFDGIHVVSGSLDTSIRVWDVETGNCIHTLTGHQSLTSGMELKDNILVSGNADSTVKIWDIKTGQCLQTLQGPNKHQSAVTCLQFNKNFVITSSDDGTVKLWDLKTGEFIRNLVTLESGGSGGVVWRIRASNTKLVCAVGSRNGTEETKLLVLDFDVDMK
TEAD-YAP block = TEAD-YAP interaction inhibition; inhibition, % at 9.12 µM; HEK-TIYL cells, TEAD-Gal4/YAP UAS-luciferase luminescence; 640,000 compounds, 1.4% hits; in the data active = inhibition above about 32%;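 note: 0% = median of test compound wells and 100% = reference inhibitor wells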
MITF primary = human MITF inhibition, primary screen. O75030. AlphaScreen MITF homodimerization, bead proximity signal. inhibition, % at 2.6 µM. 650,000 compounds, 0.91% hits. AID 1259374; in the data active = inhibition above about 50%;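 note: 0% = vehicle wells with protein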
* = called active by the depositor.

SMILES	GPR151 ag	FBW7 act	TEAD-YAP block	MITF primary
O=C(O)C1(S(=O)(=O)c2ccc(Cl)c(Cl)c2)CCCC1	1	0	2	2
COc1cc(C2CC(=O)c3c([nH]c(C(=O)OCCSC)c3C)C2)cc(OC)c1OC (stereo unspecified)	5	0	56*	7
O=C(Nc1nc(-c2c[nH]c3ccccc23)cs1)c1n[nH]c(=O)c2ccccc12	2	0	36*	-4
Nc1nccc(-c2ccc3nc(C4COc5ccc(C(=O)NCCc6cccnc6)cc5C4)[nH]c3c2)n1 (stereo unspecified)	1	4.2*	0	7
CCN1C(=O)N(CC)C(NNC(N)=S)C1NNC(N)=S (stereo unspecified)	1	0	90*	-9
COc1ccc(-n2nnc(-c3nc(-c4ccc(Cl)cc4)no3)c2N)cc1OC	-1	0	4	13
C=CCN1C(=O)/C(=C/c2ccc(N(C)C)cc2)C(=O)NC1=S	0	0	2	15
COc1cccc(-c2cc(C(=O)Nc3cc(OC)c(OC)c(OC)c3)on2)c1	0	0	42*	4
CC(C)(C)c1ccc(C2NC(=O)c3ccccc3N2)cc1 (stereo unspecified)	0	0	48*	8
O=C(O)c1ccc(N/N=C/c2c[nH]c3ccccc23)cc1	-6	0	85*	-2
CC(C)N(C(=O)CSc1nnnn1C)C(C)C	0	0	-2	-4
Cc1cccc(NC(=O)C2CCN(c3ccc(-c4cccs4)nn3)CC2)n1	-10	0	55*	19
Cc1csc(NC(=O)CCc2c(C)nc3cc(-c4ccccc4)nn3c2C)n1	0	1	38*	1
CCOC(=O)c1sc(NC(=O)c2ccccc2)nc1C	-1	0	-59	-1
CCOc1ccc2ccc(OCC)c(/C=C3/NC(=S)NC3=O)c2c1	-1	0	57*	-3
CN1CCN(CCOCCOc2ccc(Br)cc2Cl)CC1	1	0	15	49
O=C(O)C1CN(S(=O)(=O)Cc2ccccc2[N+](=O)[O-])c2cc(Cl)ccc2O1 (stereo unspecified)	1	0	6	-4
Clc1cccc(CN2CCN(c3ncccn3)CC2)c1	3	0	-4	49
COc1ccc(Cn2nnnc2C(C(C)C)N2CCN(C3CCCC3)CC2)cc1 (stereo unspecified)	0	0	2	0
O=C(Nc1ccc(Cl)cc1)c1cc([N+](=O)[O-])ccc1O	-10	0	72*	11
Cc1sc2ncnc(OCC(=O)c3ccc4c(c3)OCCO4)c2c1C	-1	0	-15	-1
COc1ccc(CN(CC(=O)NC(C)(C)C)C(=O)CCC(=O)Nc2nccs2)cc1	1	0	5	0
Cc1nn2c(=O)c3c4c(sc3nc2c2ccccc12)CCCC4	0	0	52*	2
CC(C)(C)c1nnc(N/N=C/c2cc(Br)ccc2O)n(N)c1=O	2	0	75*	63*
Cc1ccccc1NC(=O)CSc1nc2cc3c(cc2cc1C#N)OCO3	1	0	6	-6
SMILES	GPR151 ag	FBW7 act	TEAD-YAP block	MITF primary
OCCNc1nc(-c2cccs2)nc2c1ncn2-c1ccsc1	0	0	67*	33
COc1cccc(C2Oc3c(OC)cccc3C3CC(c4ccc(C)o4)=NN32)c1 (stereo unspecified)	-1	0	38*	-1
O=C(Nc1ccc(-c2nc3ccccc3o2)cc1)C1CCN(C(=O)C2CCCC2)CC1	-1	0	-11	52*
CC(=O)Nc1ccc(Nc2cc(C)nc(Nc3nccc4ccccc34)n2)cc1	4	0	65*	4
O=C(/C=C/c1ccc2c(c1)OCO2)Nc1ccccn1	-9	-1	67*	0
COc1ccccc1/C=C/C(=O)c1ccc(O)cc1	-1	0	-21	-5
c1ccc(-c2cnn3c(NCCc4cccnc4)ccnc23)cc1	-1	0	80*	-6
CC(C)[C@@H](CO)Nc1ccc2ncc(-c3cccc(CO)c3)n2n1	0	0	43*	10
Cc1cccc(N2C(=O)C3C4c5ccccc5C(C)(c5ccccc54)C3C2=O)c1 (stereo unspecified)	-1	0	5	6
COc1ccc(NC(=O)CC23CC4CC(CC(C4)C2)C3)c([N+](=O)[O-])c1	0	0	-1	16
COc1cccc(C(=O)NC(c2ccccc2OC)c2cc(Cl)c3cccnc3c2O)c1 (stereo unspecified)	-1	0	41*	4
CCOc1ccc(/C=C/C(O)=C2/C(=O)NC3(C)CC2c2ccccc2O3)cc1OC (stereo unspecified)	-1	0	49*	-14
CCN(CC)C(=O)Cn1cnc2sc(C(=O)N3CCN(C)CC3)c(C)c2c1=O	-1	0	-6	-1
O=C(CC1C(=O)NCCN1Cc1ccccc1C(F)(F)F)NCCc1cscn1 (stereo unspecified)	0	0	2	-5
CC(CCc1ccccc1)NC(=O)c1cnccn1 (stereo unspecified)	-1	0	-43	-2
COc1ccccc1NC(=S)NCCN1CCOCC1	0	0	8	12
O=C(/C=C/c1ccc2c(c1)OCCO2)c1ccccc1	-1	0	-55	-1
Cc1cccc(N2CCN(C(=O)c3c(-c4ccccc4)noc3C)CC2)c1C	0	0	53*	-7
CCCCNC(=O)c1cc2c(C)nn(-c3ccccc3)c2s1	1	0	3	8
O=C(Nc1ccccc1)C1CCN(c2ncccn2)CC1	0	0	4	44
CCCc1ccc(C(=O)Nc2cnc3ccccc3c2)cc1	-5	0	70*	12
COc1ccc(NC(=O)c2cccc3ccccc23)cc1	-1	0	-4	-3
COc1ccc(/C=C(/C#N)c2cccc(F)c2)c(OC)c1	-1	0	43*	-3
Clc1cncc(Cl)c1N1CCN(c2ccc(-c3cccnc3)cn2)CC1	0	0	50*	16
COc1ccc(CCn2nnnc2C(C(C)C)N2CCN(C3CCCC3)CC2)cc1OC (stereo unspecified)	0	0	13	3
SMILES	GPR151 ag	FBW7 act	TEAD-YAP block	MITF primary
Cc1cc(NCCN2CCOCC2)nc(-c2cccc(N)c2)n1	1	0	2	8
CCN1/C(=C/c2cccc[n+]2C)C=Cc2ccc(C)cc21	2	1	75*	9
C/C(CCc1ccco1)=N/Nc1ccc([N+](=O)[O-])cc1	0	0	-11	-7
COc1cccc(CSc2nncn3c2cc2oc(C)cc23)c1	-1	24*	-5	6
CC(=O)Nc1nc(-c2ccc3c(c2)CCN3C(=O)C2CC2)c(C)s1	1	0	75*	3
CC1CN(Cc2ccc(Cl)cc2)CC(C)O1 (stereo unspecified)	1	0	0	37
Clc1ccc2nc(NCCN3CCOCC3)nc(-c3ccccc3)c2c1	0	0	38*	-4
COc1cccc(/C=N/NC(=O)CNc2cccc(Cl)c2)c1	2	0	3	2
Cc1cccc(N2CCN(C(=O)c3ccc(Sc4ccccc4Cl)c([N+](=O)[O-])c3)CC2)c1C	0	0	2	2

Screens from PubChem BioAssay.
